Among the data in PubChem BioAssay AID1984 (Sanford-Burnham Center for Chemical Genomics, 2009) are decrease of EGFP signal values, retold here.

Screen size: about 290,000 compounds; about 35 (0.01%) were called active. Shown is part of a subset that was picked to be rich in actives. Values without a mark were called inactive.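 How the source made its calls: active means EGFP signal decrease of at least 30% at 10 µM or well 3 SD below plate mean, unless failing retest; inactive means the rest, including hits failing retest or dose response.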

The target of the assay is p/CIP-EGFP fusion (nuclear receptor coactivator 3, mouse) (UniProt Q05BA5). In words: p/CIP-EGFP fusion destabilizers, primary screen, fluorescence, F442A cells (AID 1984). As to conditions: 16 h, at 10 µM, hits give high values.
Sequence of p/CIP-EGFP fusion (nuclear receptor coactivator 3, mouse) (Q05BA5 1-1403): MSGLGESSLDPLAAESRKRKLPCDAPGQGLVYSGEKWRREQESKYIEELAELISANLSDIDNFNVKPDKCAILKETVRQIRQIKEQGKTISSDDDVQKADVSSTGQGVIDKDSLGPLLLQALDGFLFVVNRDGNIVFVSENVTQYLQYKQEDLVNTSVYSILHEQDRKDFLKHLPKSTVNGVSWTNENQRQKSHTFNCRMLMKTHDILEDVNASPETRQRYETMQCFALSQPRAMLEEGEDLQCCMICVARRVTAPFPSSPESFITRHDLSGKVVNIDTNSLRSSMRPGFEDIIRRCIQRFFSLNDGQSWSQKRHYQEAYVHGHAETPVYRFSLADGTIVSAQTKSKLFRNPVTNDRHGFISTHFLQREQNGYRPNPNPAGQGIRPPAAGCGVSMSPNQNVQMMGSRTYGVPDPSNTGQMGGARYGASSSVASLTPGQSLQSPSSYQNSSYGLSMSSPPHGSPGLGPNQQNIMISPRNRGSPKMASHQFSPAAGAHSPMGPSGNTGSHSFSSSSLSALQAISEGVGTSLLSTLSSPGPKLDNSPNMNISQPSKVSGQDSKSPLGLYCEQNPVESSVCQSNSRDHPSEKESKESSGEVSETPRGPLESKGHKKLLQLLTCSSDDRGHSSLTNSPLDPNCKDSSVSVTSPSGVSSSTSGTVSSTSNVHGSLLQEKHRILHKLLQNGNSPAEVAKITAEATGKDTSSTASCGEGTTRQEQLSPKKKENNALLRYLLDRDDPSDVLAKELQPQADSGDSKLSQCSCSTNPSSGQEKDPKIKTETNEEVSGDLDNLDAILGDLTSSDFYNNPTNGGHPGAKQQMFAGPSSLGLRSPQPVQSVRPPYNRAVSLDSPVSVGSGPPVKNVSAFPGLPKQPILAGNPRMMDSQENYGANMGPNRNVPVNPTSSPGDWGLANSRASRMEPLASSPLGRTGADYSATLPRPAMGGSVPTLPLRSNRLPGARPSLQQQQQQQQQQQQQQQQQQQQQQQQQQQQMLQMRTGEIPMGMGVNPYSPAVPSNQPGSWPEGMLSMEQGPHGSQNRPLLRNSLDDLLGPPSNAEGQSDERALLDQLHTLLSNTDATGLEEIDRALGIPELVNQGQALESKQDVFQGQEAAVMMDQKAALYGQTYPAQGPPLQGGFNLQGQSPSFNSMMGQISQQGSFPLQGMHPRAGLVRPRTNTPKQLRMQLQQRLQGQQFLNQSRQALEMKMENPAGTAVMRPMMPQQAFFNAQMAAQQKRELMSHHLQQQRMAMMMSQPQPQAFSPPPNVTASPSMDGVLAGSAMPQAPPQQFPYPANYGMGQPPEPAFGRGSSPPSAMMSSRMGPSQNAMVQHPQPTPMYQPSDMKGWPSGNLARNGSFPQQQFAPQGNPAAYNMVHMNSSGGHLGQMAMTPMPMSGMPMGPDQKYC
As for `COc1ccc(N2CCN(C(=O)c3cccs3)CC2)cc1`, the decrease of EGFP signal was -8%.

In the case of `COCCNC(=O)CSc1nc2sccc2c(=O)n1-c1ccccc1`, the decrease of EGFP signal is -15.6%.

Turning to `CCCCC(=O)Nc1nnc(S(=O)(=O)N(C)Cc2ccco2)s1`, the decrease of EGFP signal is 0.2%.

On to `COc1ccc(NC(=O)CSc2nc(SC)ns2)c(OC)c1`, for which the decrease of EGFP signal is -9.3%.

Regarding `Cc1ccc(CNC(=O)CSc2nnc3c(n2)[nH]c2ccc(F)cc23)cc1`, the decrease of EGFP signal is -14.9%.

As to `O=C(Nc1cccc(-n2cnnn2)c1)c1cccnc1`, the decrease of EGFP signal was 2.8%.

`Cc1[nH]c2ccccc2c1C(=O)CN1CCCC(C)C1` (centres undefined): the decrease of EGFP signal is -10.8%.

Take `CCOC(=O)c1c(S(=O)(=O)NCC(=O)Nc2ccc(C)cc2)c(C)n(C)c1C`: the decrease of EGFP signal was 3.3%.

As to `COC(=O)Cn1cnc2scc(-c3ccc(C)c(C)c3)c2c1=O`, the decrease of EGFP signal is 4.1%.

On to `O=C(c1ccc(Cl)cc1)N1N=C(c2ccccn2)CC1(O)C(F)(F)F` (centres undefined), for which the decrease of EGFP signal was 1.2%.

Take `Cc1cc(C)cc(OCC(=O)Nc2cc(NC(=O)COc3cc(C)cc(C)c3)cc(C(=O)O)c2)c1`: the decrease of EGFP signal was 13.4%.

Consider `C=CCNC(=O)COC(=O)CNC(=O)c1cc(Cl)cc([N+](=O)[O-])c1`, for which the decrease of EGFP signal was 32% (active).

`COCCCNc1nc2c(-c3cccc(C)c3)nnn2c2ccc(Cl)cc12`: the decrease of EGFP signal was -12%.

`O=Cc1c(NCCCN2CCCC2=O)c2ccccc2[nH]c1=O`: the decrease of EGFP signal was -1.8%.

`Cc1ccc(-c2nc(CSCC(=O)NC3CCN(Cc4ccccc4)CC3)c(C)o2)cc1`: the decrease of EGFP signal was -10%.

As for `COCCCN1C(=O)c2ccc(C(=O)OCC(=O)NCc3ccccc3OC)cc2C1=O`, the decrease of EGFP signal is -12.5%.

Regarding `Cc1nc(-c2ccc(F)cc2)c(CC(=O)N2CCN(S(=O)(=O)c3ccc(F)cc3)CC2)s1`, the decrease of EGFP signal is 5.1%.

In the case of `Cc1ccccc1N(C(=O)CNC(=O)c1cccs1)C(C(=O)NC1CCCC1)c1ccncc1` (centres undefined), the decrease of EGFP signal was 12.1%.

Turning to `C=CCNC(=O)c1ccc2c3n(nc2c1)-c1ccc(C)cc1CO3`, the decrease of EGFP signal was -3.3%.

`COc1ccccc1NC(=O)CSc1nnc(CNC(=O)c2ccccc2F)o1`: the decrease of EGFP signal was -0.3%.

Take `COc1ccc(-c2n[nH]c3c2CN(C(=O)c2ccc(F)cc2)CC3)cc1`: the decrease of EGFP signal is -14.3%.

For `O=C(CNC(=O)c1ccccc1)Oc1ccc([N+](=O)[O-])cc1`, the decrease of EGFP signal is -14%.

For the compound `COc1ccccc1CN1CCN(Cc2cc(OC)c(OC)cc2OC)CC1`, the decrease of EGFP signal was -13.1%.

Take `COc1ccc(OC)c(CCNC(=O)CCn2ccc3cc(S(=O)(=O)N4CCCC4)ccc32)c1`: the decrease of EGFP signal is 1%.

Regarding `CCCC1(C(=O)OCC)NC(c2ccc(N(C)C)cc2)C2C(=O)N(c3ccc4c(c3)OCCO4)C(=O)C21` (centres undefined), the decrease of EGFP signal was -13.2%.

In the case of `CCOc1ccc2c(c1)c(=O)c(S(=O)(=O)c1ccc(C)cc1)cn2CC`, the decrease of EGFP signal was -6%.

For the compound `CN(Cc1ccccc1Cl)C(=O)C1CCC(=O)N(CCc2cccc(F)c2)C1` (centres undefined), the decrease of EGFP signal was -8.9%.

`CC1C(=O)N(Cc2ccccc2)c2ccccc2N1C(=O)c1ccccc1` (centres undefined): the decrease of EGFP signal was -15.4%.

As for `Cc1ccc(C(CNC(=O)Nc2cccc(C)c2)N2CCN(C)CC2)cc1` (centres undefined), the decrease of EGFP signal is -22.3%.

As to `C/C(CC(=O)NCc1ccc(Cl)cc1)=N\NC(=O)COc1ccc(C)cc1Br`, the decrease of EGFP signal is 2.8%.

Regarding `CCc1cccc(NC(=O)CCCN2C(=O)C(c3ccccc3)Oc3cccnc32)c1` (centres undefined), the decrease of EGFP signal was 4.5%.

For the compound `O=[N+]([O-])c1ccc2oc(-c3cccc(O)c3)nc2c1`, the decrease of EGFP signal was 7.6%.

Turning to `COc1cc(C2C(N3C(=O)c4ccccc4C3=O)C(=O)N2c2ccc(C)c(C)c2)cc(OC)c1OC` (centres undefined), the decrease of EGFP signal is 8.2%.

Turning to `Nc1c(N(CCO)C(=O)C2CCCCC2)c(=O)[nH]c(=O)n1Cc1ccccc1`, the decrease of EGFP signal was -13.9%.

In the case of `CNC(=O)c1sc(NCc2ccccc2OC)nc1C`, the decrease of EGFP signal is -5%.

For the compound `CCOc1ccc(S(=O)(=O)N2CCC(c3ccccc3)CC2)cc1C(=O)O`, the decrease of EGFP signal is 2.8%.

For `O=C1NC(=O)C(c2ccc(Cl)cc2)N1` (centres undefined), the decrease of EGFP signal is -72.8%.

Turning to `CC(C)c1ccc(S(=O)(=O)N2CCC3(CC2)OCCO3)cc1`, the decrease of EGFP signal was 0.3%.

For `CCOC(=O)C1CCN(Cc2nnc(-c3cccc(Br)c3)o2)CC1`, the decrease of EGFP signal is -16.9%.

Take `CCc1ccc(OCC(=O)N(Cc2ccccc2)C2CCS(=O)(=O)C2)cc1` (centres undefined): the decrease of EGFP signal was -11.2%.

As for `CC(C)CCOc1ccc(C(=O)C[N+]2(C)CCOCC2)cc1`, the decrease of EGFP signal is -10%.

Turning to `Cc1ccc(N(Cc2cc(=O)[nH]c3ccccc23)C(=O)CCl)cc1`, the decrease of EGFP signal was -8.8%.

Regarding `CC(=O)c1cccc(NC(=O)C2CCN(C(=O)c3ccccc3Cl)CC2)c1`, the decrease of EGFP signal is 4.2%.

With `CCc1ccc(Oc2coc3cc(O)ccc3c2=O)cc1`, the decrease of EGFP signal was -7.6%.

In the case of `CN(C)CCN(C(=O)C1CCCCC1)c1nc2cc3c(cc2s1)OCO3`, the decrease of EGFP signal was -21.2%.

In the case of `CC(C(=O)N1CCN(c2ccccc2F)CC1)c1ccc([N+](=O)[O-])cc1` (centres undefined), the decrease of EGFP signal was 1.2%.

With `CC(C)(C)c1ccc(C(=O)N2CCN(CCNC(=O)C(=O)Nc3ccc(F)cc3)CC2)cc1`, the decrease of EGFP signal was -21.5%.

As to `CSCC[C@H](NC(=O)N1CCn2c1nc1ccccc12)C(=O)NCc1ccc2c(c1)OCO2`, the decrease of EGFP signal is -3.3%.

For the compound `COc1cccc(OCC(O)CNC(=O)c2oc3c(C)c(C)ccc3c2C)c1` (centres undefined), the decrease of EGFP signal is -15.6%.

As for `Cn1c(SCc2ccc(F)cc2)nnc1-c1ccncc1`, the decrease of EGFP signal was -10.6%.

For the compound `CCOc1cc(CN2CCCC(CO)(Cc3ccc(F)cc3F)C2)ccc1OC` (centres undefined), the decrease of EGFP signal was -5.3%.

As to `CC(C)(C)OC(=O)NC(Cc1ccccc1)C(=O)NC(CSC1CCCCO1)C(=O)NN` (centres undefined), the decrease of EGFP signal was 1%.

For `COC(c1ccccc1)(c1ccccc1)C(Oc1nc(C)cc(C)n1)C(=O)O` (centres undefined), the decrease of EGFP signal was 0%.

Consider `COc1cc(NC(=O)c2ccc(-c3csc(C)n3)cc2)c(OC)cc1Cl`, for which the decrease of EGFP signal was -15.5%.

As to `COc1ccc(C(=O)C2CCCN(S(=O)(=O)c3cccc(C)c3)C2)c(C)c1` (centres undefined), the decrease of EGFP signal was -15.7%.

On to `Cc1nn(-c2ccccc2)c(Cl)c1/C=N/NC(=O)c1nn(C)cc1[N+](=O)[O-]`, for which the decrease of EGFP signal is -5.8%.

`COc1ccc(CCNC(=O)CCc2cn(C)c3ccccc23)c(OC)c1`: the decrease of EGFP signal is -1.8%.

For the compound `CCCCn1c(N)c(N(CCOC)C(=O)c2oc3ccc(OC)cc3c2C)c(=O)[nH]c1=O`, the decrease of EGFP signal is 9.8%.

Regarding `CC(=O)[C@@]12O[C@@H]1C[C@H]1[C@@H]3CC[C@H]4C[C@@H](O)CC[C@]4(C)[C@H]3CC[C@@]12C`, the decrease of EGFP signal is -26.4%.
